ADAM10 inh – human ADAM10 inhibitors, primary screen, biochemical, QFRET, HTS; recombinant ADAM10, EDANS/DABCYL FRET peptide cleavage, 3 h; inhibition, % at 7 µM; 0.62% of 370,000 active;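 active = inhibition above a per-campaign cutoff equal to the mean of compounds falling between control-based bounds plus 3 SD, cut at about 20% in these data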
GRIN3A LBD mod – binders of NR3A ligand-binding domain, primary screen, biophysical, differential scanning fluorimetry, uHTS | NR3A LBD differential scanning fluorimetry, Tm shift; 0% = protein alone, 100% = glycine-bound protein | Glutamate receptor ionotropic, NMDA 3A (GRIN3A) ligand-binding domain | 2.5% of 340,000 active | Tm shift relative to glycine control, % at 25 µM;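 active = melting temperature shift of at least 10% of the positive control shift, at one fixed dose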
FAS-TE inh – FAS thioesterase domain inhibitors, primary screen, biochemical, fluorescence intensity, uHTS; Fatty acid synthase (Homo sapiens), P49327; recombinant FAS-TE, OMFH fluorogenic substrate, fluorescence endpoint; inhibition, % at 15 µM; 0.67% of 360,000 active; AID 602261, 2012;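 active = compounds whose normalised, plate-corrected inhibition of enzyme fluorescence in the single-dose primary screen is 50% or more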
aDG glyco act – activators of alpha-DG glycosylation, primary screen, uHTS, Pro5-aDG cells, AlphaScreen. activation, % at 10 µM. 0.22% of 360,000 active. alpha-DG glycosylation AlphaScreen (IIH6); 0% Pro5, 100% B10-LARGE cell signal. AID 624168, 2012;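 active = activation of at least 8% versus controls, or a plate z-score of at least 8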;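 also: Pro5 are CHO cells carrying HIG-tagged alpha-DG that lacks glycosylation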
ADAM17 inh – ADAM17 inhibitors, primary screen, biochemical, QFRET; Disintegrin and metalloproteinase domain-containing protein 17 (Homo sapiens), P78536; recombinant ADAM17, EDANS/DABCYL FRET peptide cleavage; inhibition, % at 6.95 µM; 0.83% of 370,000 active; AID 720648, 2013;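 active = inhibition above the mean of compounds lying between control limits plus 3 SD, set per campaign, cut at about 8.5% in these data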
ADAM10 counter – ADAM10 inhibitors, counter-screen for ADAM17 exosite inhibitor project, biochemical, FRET, human ADAM10; shares compounds with ADAM17 inh; recombinant ADAM10, EDANS/DABCYL FRET peptide cleavage, 3 h; inhibition, % at 6.95 µM; 47% of 2,900 active; AID 743256, 2014;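 active = mean inhibition over the triplicate runs exceeds the activity threshold set in the earlier primary screen, cut at about 20% in these data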
ADAM17 confirm – ADAM17 inhibitors, hit retest, confirmation, biochemical, QFRET peptide cleavage; shares compounds with ADAM17 inh; recombinant ADAM17, EDANS/DABCYL QFRET peptide cleavage; inhibition, % at 6.95 µM; 65% of 2,900 active; AID 743257, 2014;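 active = mean inhibition across replicates above the hit cutoff set in the primary screen, cut at about 8.5% in these data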
Numbers stand for hits; n = inactive; x = no result shown. Sampled rows, rich in hits. Any-hit rate of the full collection: about 4%.

SMILES	ADAM10 inh	GRIN3A LBD mod	FAS-TE inh	aDG glyco act	ADAM17 inh	ADAM10 counter	ADAM17 confirm
Cc1ccc(C)c(S(=O)(=O)N2CCCOC2CNC(=O)C(=O)NCc2ccccc2)c1 (stereo not given)	n	n	n	n	n	x	x
NC(=O)N(CCC(=O)O)c1ccccc1	n	n	n	n	n	x	x
CNC(=O)N(C1=NCC(C)(C)S1)c1ccc(F)c(Cl)c1	n	n	n	n	9.2	n	n
Nc1ccc2nc(CCCCCCCCc3nc4ccc(N)cc4[nH]3)[nH]c2c1	n	n	n	n	13	n	n
O=C(NC1CCCCN(Cc2cccc(Cl)c2)C1=O)c1ccc(COc2ccccc2)cc1 (stereo not given)	n	x	x	x	10	n	11
COc1cc(SC)ccc1C(=O)NCCOc1ccc(C)c(C)c1	n	16	n	n	8.8	n	12
COc1ccc(NC(=O)C2Cc3c(-c4ccccc4Oc4ccccc4)ccnc3O2)cc1 (stereo not given)	n	x	n	n	9.6	n	n
CCOc1ccc(N(CC(=O)Nc2cccc(C)c2)S(C)(=O)=O)cc1	n	n	n	n	9.0	n	n
O=C(COc1cccc(Cl)c1)NNC(=S)Nc1ccccc1	n	n	n	n	9.8	n	9.7
COc1ccccc1COC(=O)c1cccc(S(=O)(=O)N2CCCC2)c1	n	n	n	n	n	x	x
O=C(/C=C/c1ccccc1)NC(=S)Nc1ccccc1	n	n	n	n	n	x	x
CCCCC(=O)Nc1cccc(-c2csc(-c3ccccc3)n2)c1	n	n	n	n	8.9	22	17
CCOC(=O)C1=C(C)NC2=C(C(=O)C(C(=O)OCC)C(c3cccc(OC)c3)C2)C1c1ccccn1 (stereo not given)	n	n	n	n	n	x	x
CCS(=O)(=O)N1CCN(Cc2ccccc2OC)CC1	n	n	n	n	10	n	n
COc1ccc(/C=C/C(=O)Nc2ccccc2C(=O)N2CCCC2)cc1	n	n	n	n	n	x	x
Cc1ccc(Sc2ccc(/C=C3/C(=O)NN(c4ccccc4)C3=O)o2)cc1	n	n	n	n	8.8	n	n
CC(C)(C)NC(=O)COC(=O)c1ccccc1NC(=O)c1ccco1	n	n	n	n	n	x	x
CN1CCN(c2nc3c(c(=O)[nH]c(=O)n3C)n2CCSc2nnnn2-c2ccccc2)CC1	n	n	n	n	n	x	x
O=C(Nc1nnc([C@@H]2C[C@H](O)[C@@H](CO)O2)s1)Nc1ccc(F)cc1F	n	x	n	n	10	n	n
COCCCOc1cc(NCc2ccccc2)c2ncn(C(C)C)c2c1	n	n	n	n	n	x	x
CCn1ccnc1CN1CCN(CC(C)C)C(CCO)C1 (stereo not given)	n	n	n	n	n	x	x
COCC(C)n1c(C)cc(C(=O)CSc2nnc(Nc3ccccc3F)s2)c1C (stereo not given)	n	n	n	n	15	n	n
COc1cccc(-c2cc(N3C(=O)Nc4ccccc4N3O)n[nH]2)c1	n	n	n	n	n	x	x
CCCOc1ccc(F)cc1-c1cc(C(=O)NCc2cccc(C(F)(F)F)c2)[nH]n1	n	x	n	n	9.7	22.4	15.1
O=C(Nc1cccc(OC(F)(F)F)c1)C1Cc2c(-c3ccc(Cl)cc3)ccnc2O1 (stereo not given)	n	x	n	n	10.1	n	n

Screening results deposited in PubChem by several laboratories.
